Screening results deposited in PubChem BioAssay by The Scripps Research Institute Molecular Screening Center.
Most compounds without a hit are left out; they make up all but 3.4% or so of the library.
FBW7 activator: human FBW7 E3 ligase activation, primary screen. AlphaScreen FBW7–phospho-cyclin E peptide binding, activator screen. normalized activity (activation), % at 26.1 µM. 650,000 tested, 0.13% active. Q969H0; in the data active means normalized activity above about 1.9%;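 further: purified mutant Fbw7 with reduced substrate affinity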
TEAD-YAP inh: TEAD-YAP interaction inhibition; HEK-TIYL cells, TEAD-Gal4/YAP UAS-luciferase luminescence; inhibition, % at 9.12 µM; 640,000 tested, 1.4% active; AID 1259422; in the data active means inhibition above about 32%;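 further: 0% = median of test compound wells and 100% = reference inhibitor wells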
MITF inh: blocks human microphthalmia-associated transcription factor | 650,000 tested, 0.91% active | AlphaScreen MITF homodimerization, bead proximity signal | inhibition, % at 2.6 µM | AID 1259374; in the data active means inhibition above about 50%;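 further: 0% = vehicle wells with protein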
Target sequence (O75030 whole entry, looked up): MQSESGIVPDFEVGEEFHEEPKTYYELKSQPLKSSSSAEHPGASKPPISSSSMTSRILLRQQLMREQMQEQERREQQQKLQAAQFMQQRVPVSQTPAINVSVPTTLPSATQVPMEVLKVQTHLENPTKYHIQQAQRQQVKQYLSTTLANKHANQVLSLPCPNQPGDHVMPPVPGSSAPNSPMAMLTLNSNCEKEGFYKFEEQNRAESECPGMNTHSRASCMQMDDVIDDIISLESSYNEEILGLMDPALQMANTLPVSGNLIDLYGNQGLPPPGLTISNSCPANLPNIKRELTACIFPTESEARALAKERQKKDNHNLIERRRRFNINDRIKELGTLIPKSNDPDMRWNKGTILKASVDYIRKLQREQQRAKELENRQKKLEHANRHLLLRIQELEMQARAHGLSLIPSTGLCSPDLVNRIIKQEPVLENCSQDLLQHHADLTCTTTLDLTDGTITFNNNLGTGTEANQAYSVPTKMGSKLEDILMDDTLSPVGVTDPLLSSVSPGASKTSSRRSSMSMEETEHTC
GPR151 ag: activators of human GPR151 | PathHunter beta-arrestin GPR151 cells, luminescence | 650,000 tested, 1% active | Q8TDV0 | AID 1508602 | activation, % at 11.2 µM; in the data active means activation above about 4.9%;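 further: 0% = median of compound wells and 100% = cells with positive control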
* hit, by the source's call.

SMILES | FBW7 activator | TEAD-YAP inh | MITF inh | GPR151 ag
COc1cc(C(=O)Nc2ccc3c(c2)Nc2ccccc2CC3)cc(OC)c1OC | 0.0 | 61.9* | -0.8 | -0.1
CC1=CCC2C(=O)N(Cc3ccccc3)C(=O)C2C1 (stereo not given) | 0.1 | 1.1 | -34.0 | 0.7
COc1ccc(N=C(C)C2=C(O)c3ccccc3C2=O)c(OC)c1 | -0.3 | -16.5 | -6.2 | 2.0
CCc1ccc(NC(=O)CSc2nc3ccccc3c3nc(C)nn23)cc1 | 0.0 | 62.3* | 9.7 | 0.1
O=C(NCC1COc2ccccc2O1)c1cnc(N2CCN(c3ccccn3)CC2)c2ccccc12 (stereo not given) | -0.1 | 41.2* | -5.6 | 0.4
O=C(NCC1CCCO1)c1ccc(NC(=O)c2cccs2)cc1 (stereo not given) | 0.0 | -5.4 | -1.0 | -1.3
COc1ccc(-c2ccc(/C=C/C(=O)c3ccco3)o2)cc1 | 0.0 | -41.9 | 63.1* | 3.6
CCC1(C)Cc2c(c(N3CCOCC3)[nH]c(=S)c2C#N)CO1 (stereo not given) | -0.3 | -0.7 | 0.9 | 0.1
Cc1c(C(=O)N2CCN(Cc3ccccc3)CC2)sc2ncn(Cc3ccccc3Cl)c(=O)c12 | -0.4 | -3.9 | -6.1 | -1.6
CC1=C(C(=O)OCc2ccc3c(c2)OCO3)C(c2ccccc2)NC(=O)N1 (stereo not given) | 0.0 | 50.9* | 15.1 | 1.0
CCS(=O)(=O)c1ncc(Cl)c(C(=O)Nc2ccc(OC)c(Cl)c2)n1 | 0.7 | 49.7* | 15.6 | -1.8
CCC1CCc2c(sc(NC(=O)C3C4C=CC(C4)C3C(=O)O)c2C(=O)OC)C1 (stereo not given) | -0.2 | 56.5* | 11.0 | -1.0
CC(C)(C)C1CCc2onc(C(=O)NC3CCCC3)c2C1 (stereo not given) | 2.6* | 0.0 | 13.5 | 0.7
Cc1ccc(-c2nnc(SCC(=O)N3CCCCC3C)o2)cc1C (stereo not given) | 1.3 | -7.5 | 13.8 | 0.1
c1ccc2c(NC3CC3)nc(N3CCCC3)nc2c1 | 0.6 | 32.3* | 3.4 | -0.4
c1ccc(Cn2nnnc2-c2ccc(Nc3nccc(-c4cccc(N5CCOCC5)c4)n3)cc2)cc1 | 2.0* | -0.1 | 18.9 | -0.7
CN(C)c1ccc(/C=C(\NC(=O)c2ccccc2F)C(=O)Nc2ccc(F)c(Cl)c2)cc1 | 0.0 | -6.0 | 60.5* | 0.1
Cc1nn(-c2ccccc2)c(N2CCCCC2)c1/C=N/Nc1ccccn1 | -0.1 | 60.9* | 7.0 | -1.0
O=c1c(O)c(-c2ccccc2)oc2cc(O)cc(O)c12 | -0.1 | -21.1 | -18.6 | -1.3
COc1cc(C2C(C#N)=C(N)Oc3ccc4ccccc4c32)cc(OC)c1OC (stereo not given) | 0.2 | 47.8* | 3.9 | -0.2
CC(/C=C1\SC(=S)N(CC(=O)N2CCOCC2)C1=O)=C\c1ccccc1 | 0.0 | 4.1 | 1.6 | 1.2
CCOc1cc(NC(=O)c2ccccn2)c(OCC)cc1NC(=O)CC | 0.1 | -3.2 | -6.6 | -0.1
COc1cc(C(=O)Nc2ncc(Cc3ccc(Cl)cc3)s2)cc(OC)c1OC | -0.1 | 58.5* | -3.3 | 0.4
CCOc1cccc2nc(NC(=O)c3ccc(Oc4ccccc4)cc3)sc12 | -0.1 | -8.0 | -5.2 | -0.1
CCc1ccc(C(=O)COC(=O)CCC(=O)Nc2ccc([N+](=O)[O-])cc2)cc1 | 0.2 | 3.0 | 13.3 | -1.1
SMILES | FBW7 activator | TEAD-YAP inh | MITF inh | GPR151 ag
Cc1ccsc1/C=N/Nc1ccc(C(=O)O)cc1 | -0.1 | 49.1* | 1.1 | -6.4
COCc1nc(Cn2cnc3cc(C)c(C)cc32)no1 | -0.1 | -2.8 | -2.2 | -0.3
CC1=C(C#N)C(=O)NC(=O)/C1=C\c1ccc(-c2ccc(Br)cc2)o1 | 0.0 | -6.2 | -14.6 | -0.5
CCCOc1ccc(S(=O)(=O)Nc2ccc3c(c2)N(C(=O)CC)CCC3)cc1 | -0.2 | 58.0* | -3.1 | 2.6
C=CCN(CC=C)Cc1cc(O)c(CN(CC=C)CC=C)cc1O | 0.0 | -7.7 | 53.2* | 0.4
CCOC(=O)C1=C(N)N(c2ccc([N+](=O)[O-])cc2)C2=C(C(=O)CCC2)C1c1cccnc1 (stereo not given) | 0.1 | -2.6 | 2.3 | -1.1
O=C(O)CN1C(=O)/C(=N\N2C(=O)CSC2=S)c2ccccc21 | -0.3 | 4.6 | 55.5* | -0.7
CC1=CC(C)(C)N(C(=O)c2sc3cc([N+](=O)[O-])ccc3c2Cl)c2ccccc21 | 0.1 | 1.7 | 1.1 | -0.8
COC(=O)C(C)NC(=O)C(Cc1ccccc1)NC(C)=O (stereo not given) | 0.3 | -2.7 | 8.6 | 0.1
CS(=O)(=O)c1cccc(-c2ccnc(Nc3ccc(-n4cnc(N5CCC(O)CC5)n4)cc3)n2)c1 | -0.1 | 41.7* | 4.5 | -0.6
Cn1c(SCC#N)nnc1-c1cccc([N+](=O)[O-])c1 | -0.3 | 32.2* | -5.1 | -1.5
Cc1ccc2sc(-c3ccc(N)cc3)nc2c1 | 0.1 | 87.4* | 7.3 | -7.8
Cc1cc(NCCCN(C)C)n2c(nc3ccccc32)c1C#N | 0.1 | 50.4* | 14.0 | -1.2
COCCCNC(=O)c1ccc(OC)cc1 | 0.1 | -10.2 | 23.4 | -1.6
Cc1ccc(N2CC(NC(=O)c3ccccc3C(F)(F)F)CC2=O)cc1C (stereo not given) | 0.3 | -2.5 | -2.3 | 0.5
COc1cc(C(=O)Oc2ccc([N+](=O)[O-])cc2)cc(OC)c1OC | 0.0 | -1.8 | 9.7 | 2.7
COc1ccc(OC)c(C2C3=C(COC3=O)Nc3cc4c(cc32)OCO4)c1 (stereo not given) | 0.6 | 54.7* | -6.8 | -0.8
COc1ccc(CCn2c(SCC(=O)N3CCN(c4ccccc4OC)CC3)nc3ccsc3c2=O)cc1OC | -0.1 | 50.6* | 6.9 | -1.5
CC(=O)c1cccc(-c2nc(NCCN3CCOCC3)c3ncn(-c4ccsc4)c3n2)c1 | 0.0 | 58.5* | 10.1 | 2.5
CCOC(=O)c1nc(Nc2ccc(CC)cc2)sc1C | 0.1 | -49.6 | -7.4 | 1.8
O=C1CCCC2=C1C(c1cccs1)c1c(n[nH]c1-c1ccc([N+](=O)[O-])cc1)N2 (stereo not given) | 0.0 | 41.6* | -1.2 | 0.3
CCN1CCN(C2CCN(Cc3ccccc3[N+](=O)[O-])CC2)CC1 | 0.3 | -14.8 | 8.7 | 0.9
COc1ccc(C2/C(=C(\O)c3ccc(C)cc3)C(=O)C(=O)N2c2nc3ccccc3s2)c(OC)c1 (stereo not given) | -0.2 | 40.9* | -10.3 | -1.4
Cc1ccc(C(=O)N/C(=C/c2ccccc2)C(=O)N2CCC(C)CC2)cc1 | -0.1 | -8.3 | 0.8 | 1.9
CCC(CC)C(=O)Nc1c2c(nn1-c1ccccc1C)CS(=O)C2 (stereo not given) | -0.1 | 4.0 | -5.5 | -0.9
SMILES | FBW7 activator | TEAD-YAP inh | MITF inh | GPR151 ag
O=C(CCCOc1ccc(Cl)cc1Cl)Nc1ccc(Oc2ccc3ccccc3c2Br)c(Cl)c1 | -0.1 | 7.0 | 3.3 | 2.4
COc1ccccc1C(=O)Nc1ccc2nc(SCC(=O)N3CCc4ccccc43)sc2c1 | 0.0 | -5.9 | 3.4 | 0.2
COc1ccc(CCNC(=O)c2csc(-c3cccs3)n2)cc1 | 0.6 | -2.8 | 17.9 | -0.1
CC[n+]1ccccc1/C=C/c1ccc(N(C)C)cc1 | -0.3 | 47.1* | 1.0 | 2.5
COc1ccc(C(=O)Nc2cc([N+](=O)[O-])ccc2OC)cc1 | -0.1 | 0.8 | -11.5 | 1.6
O=C(Nc1sc2c(c1C(=O)O)CCCC2)c1ccccc1F | 0.2 | 51.7* | 9.9 | -5.9
